An excerpt weighted towards active compounds, which were near 3.4% of everything screened.
GPR151 activ = activators of human GPR151, primary screen, cell-based, PathHunter beta-arrestin, luminescence; G-protein coupled receptor 151 (Homo sapiens), Q8TDV0; PathHunter beta-arrestin GPR151 cells; activation, % at 11.2 µM; hit rate 1% among 650,000; in the data active means activation above about 4.9%;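 further: 0% = median of compound wells and 100% = cells with positive control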
TEAD-YAP block = TEAD-YAP interaction inhibition, primary screen, TEAD-YAP interaction inhibitor project, luminescence, HEK-TIYL cells; inhibition, % at 9.12 µM; hit rate 1.4% among 640,000; TEAD-Gal4/YAP UAS-luciferase luminescence; in the data active means inhibition above about 32%;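 further: 0% = median of test compound wells and 100% = reference inhibitor wells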
FBW7 activator = FBW7 E3 ligase activators, primary screen, biochemical, AlphaScreen, human; AID 1259310, 2017; normalized activity (activation), % at 26.1 µM; F-box/WD repeat-containing protein 7 (Homo sapiens), Q969H0; AlphaScreen FBW7–phospho-cyclin E peptide binding, activator screen; hit rate 0.13% among 650,000; in the data active means normalized activity above about 1.9%;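 further: purified mutant Fbw7 with reduced substrate affinity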
MITF inh = MITF inhibitors, primary screen, biochemical, AlphaScreen, human. AID 1259374, 2018. inhibition, % at 2.6 µM. hit rate 0.91% among 650,000. AlphaScreen MITF homodimerization, bead proximity signal; in the data active means inhibition above about 50%;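 further: 0% = vehicle wells with protein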
* hit, by the source's call.

SMILES	GPR151 activ	TEAD-YAP block	FBW7 activator	MITF inh
N#CC(C1=NS(=O)(=O)c2ccccc21)c1nc(C23CC4CC(CC(C4)C2)C3)cs1 (configuration not stated)	1	62*	0	-3
COc1ccc(S(=O)(=O)Oc2ccc(C=O)cc2OC)cc1	-1	47*	0	7
c1ccc(-n2cnc3c(NCc4cccnc4)nc(N4CCN(c5ccccn5)CC4)nc32)cc1	-3	26	0	18
O=C1CSC(c2ccc([N+](=O)[O-])cc2)N1c1ccc(F)cc1 (configuration not stated)	-1	5	0	15
CC1=C(C(=O)Nc2ccc(Cl)cc2)C(c2ccccc2Cl)C(C#N)=C(SCC(=O)c2ccc(C)cc2)N1 (configuration not stated)	2	3	0	1
O=c1[nH]c2ccc(Br)cc2[nH]c1=O	1	3	0	1
Cc1ccc(/C=C/C(=O)c2ccc(N3CCOCC3)cc2)s1	0	49*	0	-1
Cc1cc(-c2ccc(S(=O)(=O)N3CCc4ccccc43)cc2)on1	-1	58*	0	15
O=C(Nc1ccc(-c2ccccc2)cc1)c1ccccn1	-5	64*	0	-9
COc1cccc(/C=N/NC(=O)c2cccc(Br)c2)c1O	0	64*	-1	20
O=C(CC12CC3CC(CC(Br)(C3)C1)C2)OCC(=O)c1ccccc1	3	67*	0	2
c1cc(-n2cnc3c(Nc4ccc(N5CCOCC5)cc4)nc(N4CCC(N5CCOCC5)CC4)nc32)cs1	-3	37*	0	8
CCCCNc1ncnc2scc(-c3ccccc3)c12	3	56*	1	19
COc1cc(/C=N/NC(=O)CC2C(=O)NN=C2C)cc(OC)c1OC(C)=O (configuration not stated)	1	2	0	0
CN(C)c1ccc(/C=C2/SC(=Nc3ccccc3Cl)NC2=O)cc1	-1	45*	0	6
O=C(c1nn2c(C(F)(F)F)cc(-c3ccc(Cl)cc3)nc2c1Cl)N1CCN(Cc2ccccc2)CC1	1	-6	0	14
c1nc2nc(Nc3ccc(N4CCOCC4)cc3)nc(Nc3ccc(OCCN4CCCCC4)cc3)c2[nH]1	-2	-20	0	0
CCCNc1ccc2ncc(-c3cc4ccccc4s3)n2n1	3	-11	0	-13
O=C1/C(=C/c2cccnc2)CCCC/C1=C\c1cccnc1	-4	-2	1	13
COc1ccc(OCc2nnc(SCC(N)=O)n2N)cc1	0	1	0	-9
COc1cc(Nc2nc(Nc3ccc4ncccc4c3)nc3c2ncn3-c2ccsc2)cc(OC)c1OC	-1	32*	0	8
COc1ccccc1OCCN1C(=O)C(=O)c2cc(Br)ccc21	0	34*	0	0
O=C(NCCCNc1ccc([N+](=O)[O-])cc1)c1cccc(Br)c1	1	-25	0	2
Cc1nc2cc(NC(=O)c3ccc4c(c3)OCCO4)ccc2s1	-7	61*	0	7
COc1cc(C2C3=C(CC(C)(C)CC3=O)OC3=C2C(=O)CC(C)(C)C3)ccc1OCc1ccc(F)cc1	-2	-5	2.0*	21
SMILES	GPR151 activ	TEAD-YAP block	FBW7 activator	MITF inh
COc1ccc(C(c2sc3ncnn3c2O)N2CCN(CCO)CC2)cc1OC (configuration not stated)	2	-1	0	3
COc1ccc(COn2ccc3ccc(S(C)(=O)=O)cc32)cc1	0	42*	0	-3
CCCOC(=O)C1=C(C)NC2=C(C(=O)CC(c3ccc(OC)c(OC)c3)C2)C1c1ccccc1C (configuration not stated)	1	0	0	-7
CCOC(=O)c1c(Cl)nc(Cl)c(Cl)c1Nc1ccc(OC)cc1	1	47*	0	0
Cc1ccccc1CN1CCC2(CC1)CC2C(=O)NCc1cccnc1 (configuration not stated)	0	-1	0	6
COC(=O)CNc1ncnc2scc(-c3ccccc3)c12	-1	-4	0	10
O=C(O)c1cccc(COc2ccc(CO)cc2Br)c1	-13	84*	0	7
NC(=O)CSc1nnc2n(Cc3ccccc3)c(=O)c3ccccc3n12	1	8	0	-2
c1ccc2[nH]c(CNc3nc(Nc4ccncn4)nc4c3ncn4-c3ccsc3)nc2c1	-2	82*	0	-1
C=C(C)c1cccc(C(C)(C)NC(=O)NCc2ccncc2)c1	0	-10	-1	6
CCCOc1ccccc1C1C2=C(CCCC2=O)N(C)C2=C1C(=O)CCC2	0	8	3.0*	3
COC(=O)c1ccc(N2C(=O)CSC2c2ccc(Br)cc2)cc1 (configuration not stated)	-1	3	0	-11
Cn1c(C2COc3ccccc3O2)nc2ccc(-c3ncnc4[nH]ccc34)cc21 (configuration not stated)	1	4	2.8*	7
O=C(NCC1CCCO1)C1CCC(Cn2c(SCC(=O)N3CCN(c4ccccc4)CC3)nc3ccccc3c2=O)CC1 (configuration not stated)	0	8	0	1
COc1ccc(CCNc2ncnc3c2oc2ccccc23)cc1OC	4	46*	0	4
O=C(Cc1ccccc1)Nc1cc(NCc2ccccc2)ncn1	0	-6	0	11
Cc1nc2ccc(Br)cn2c1C(=O)NCC(C)C	0	2	0	13
O=C(OCc1ccccc1)N1CCCN(CCc2ccncc2)CC1	0	-11	1.9*	5
OC1(c2ccccc2)CSC(=Nc2cccnc2)N1CCCn1ccnc1 (configuration not stated)	1	43*	0	18
O=C(Nc1noc2ccccc12)c1ccco1	-5	-21	0	17
O=C(N/N=C/c1ccc(O)cc1O)C(=O)N/N=C/c1ccc(O)cc1O	-2	5	-1	99*
COc1cccc(/C=N/NC(=O)c2cc3ccccc3cc2O)c1O	-6	53*	0	24
Oc1ccc(CCNc2cc(Nc3cnccn3)ncn2)cc1	3	46*	0	-11
CCOc1ccccc1Nc1ncnc2c1c(-c1ccccc1)cn2-c1ccc(OC)cc1	4	-7	0	3
COc1ccc(N2CCN(C(=O)c3ccc(CS(=O)c4ccccc4)o3)CC2)cc1 (configuration not stated)	0	46*	0	8
COc1ccc(COC(=O)C2=C(C)NC(=O)NC2c2ccc([N+](=O)[O-])cc2)cc1 (configuration not stated)	0	44*	0	11
COc1ccc(C(=O)COC(=O)CNC(=O)c2cccc(OC(F)F)c2)cc1	1	2	0	2
CCCOc1ccc(/C=N/Nc2ccc(S(N)(=O)=O)cc2[N+](=O)[O-])c(OCCC)c1	0	2	0	-16
O=C(c1ccc(S(=O)(=O)c2ccc(F)cc2)c([N+](=O)[O-])c1)N1CCCCCC1	0	34*	0	-4
